From PubChem BioAssay (NCATS)
Records with an inconclusive call do not appear. The source made the active and inactive calls. Unless noted, calls follow the shape of the dose curve; as a rule, active = well fitted curve in the direction sought with a large enough effect; inconclusive = small, poorly fitted or top-dose-only effect, or another doubt; inactive = no such curve, though single readings can be large; an effect the other way counts as inactive or inconclusive.

Legend:
[1] = AP1 Signaling Pathway (AID 357; active = well fitted curve in either direction with a large enough effect, not every such curve was filed as active;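 also: ME-180 reporter cells stimulated with EGF at its EC50 level; % is scaled to controls: 0 for no effect and ±100 for the full control effect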); settings: ME-180 AP-1-bla reporter, EGF-induced, beta-lactamase ratio, 5 h; at 38 µM (top of the series)
Outline: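 AP-1-bla ME-180 cells, Opti-MEM + 0.5% dialyzed FBS, plated overnight 37 °C. Cpd titration + EC50 EGF, 5 h 37 °C. CCF4 2.5 h RT; ex 405, em 460/530 ratio → %activity, AC50.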

[2] = biological target: Cytochrome P450 1A2 (Homo sapiens) (UniProt P05177); test: p450-cyp1a2 (AID 410; calls by dose curve; also: potency is read from the fitted curve at half-maximal effect)
Outline: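 Human CYP1A2 (20nM) demethylated Luciferin-ME at its Km (100uM) in 100mM KPO4. After 10 min compound preincubation, NADPH regeneration ran the reaction 60 min at room temperature. Luciferin was read by luminescence, normalized to 57 uM furafylline.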

[3] = Stat Signaling Pathway (AID 446; active = well fitted curve in either direction with a large enough effect, not every such curve was filed as active;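 also: ME-180 cervical cancer cells given 40 pM IL-6 alongside compound; SIE-controlled beta-lactamase reporter measured as 460/530 nm FRET emission ratio; % is scaled to controls: 0 for no effect and ±100 for the full control effect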); settings: ME-180 SIE beta-lactamase reporter, IL-6 stimulated, 5 h; at 38 µM (top of the series)
Outline: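 Screening format detects activators and inhibitors alike: ME-180 SIE-bla cells stimulated at 40 pM IL-6 for 5 hrs with compound, then dual-emission beta-lactamase read at 405 nm excitation.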

[4] = biological target: Glucocorticoid receptor (Homo sapiens) (UniProt P04150); test: GR-GFP Redistribution (AID 450;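 active = compounds whose dose series gives a full or clear partial fitted curve of increased nuclear translocation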; also: potency is read from the fitted curve at half-maximal effect); settings: U2OS GR-GFP nuclear translocation, laser cytometry, 2 h
[5] = biological target: Glucocorticoid receptor (Homo sapiens) (UniProt P04150); test: GR-EFC Redistribution (AID 451; calls by dose curve; also: potency is read from the fitted curve at half-maximal effect); settings: CHO-K1 GR-EFC translocation, beta-gal luminescence, 2 h
Outline: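 Translocation of GR-ED fusion to nuclear EA restores b-gal, read by luminescence after 1 h room-temperature detection. Engineered CHO-K1 biosensor cells, 1,000/well, exposed 2 h at 37 C to titrations up to 46 uM final.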

[6] = biological target: Mitogen-activated protein kinase 10 (Mus musculus) (UniProt Q61831); test: JNK3 AlphaScreen Assay (AID 530; active = well fitted curve in either direction with a large enough effect, not every such curve was filed as active;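 also: kinase came from lysate of stimulated human HepG2 cells; signal reports phosphorylation of biotinylated GST-cJun 1-79 at Ser73 with 10 µM ATP; % is scaled to controls: 0 for no effect and ±100 for the full control effect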)
Outline: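 Room-temperature AlphaScreen kinase assay; pre-activated HepG2 lysate as JNK3 source, biotin-GST-cJun(1-79) substrate, 10 uM ATP, compound 15 min preincubation.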

[7] = biological target: 3',5'-cyclic-AMP phosphodiesterase 4B (Homo sapiens) (UniProt Q07343); test: qHTS Assay for Inhibitors of PDE-IV (AID 607; active = well fitted activation curve with a large enough effect in the main read-out, with a control signal flat, not every such curve was filed as active; also: % of control where 0% means no effect)
Outline: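 The readout is membrane depolarisation from a cAMP-sensing CNG channel, detected with a potential dye at ex 535/em 590. Cells were HEK293-derived (endogenous PDE-IV) at 1000 cells/well, titrated up to 22.9 uM final.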

[8] = biological target: Guanine nucleotide-binding protein G(i) subunit alpha-1 (Homo sapiens) (UniProt P63096); test: qHTS Assay for Inhibitors of RGS12 GoLoco Motif Activity (Green Fluorophore) (AID 879);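 also: 0% = labeled peptide with Gαi1 and full inhibition = labeled peptide alone without protein; negative values mean loss of peptide binding seen as reduced polarization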
Outline: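 Fluorescence polarization assay: 50 nM Gαi1 with 10 nM FITC-labeled RGS12 GoLoco peptide in 10 mM Tris pH 7.5, 150 mM NaCl, 0.1 mM GDP, 0.05% NP40, 10 min at room temperature with compound.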

[9] = biological target: Cytochrome P450 3A4 (Homo sapiens) (UniProt P08684); test: qHTS Assay for Activators of Cytochrome P450 3A4 (AID 885); also: nearly all actives have a fitted effect of over 65% in size
Outline: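 Steps: enzyme/substrate mix dispensed; compound added, 10 min RT; NADPH regeneration solution added, 60 min RT; luciferin detection buffer stops reaction; 20 min later luminescence measured.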

[10] = qHTS Assay for Identification of Small Molecule Agonists for Thrombopoietin (TPO) Signaling Pathway (AID 917); also: % is scaled to controls: 0 for no effect and ±100 for the full control effect
Outline: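 Murine Ba/F3 cells stably expressing human TPO receptor and a Glycoprotein IIb promoter–luciferase reporter were IL-3-starved overnight, then treated with compounds plus TPO (26 pM final, its EC50) for 24 hrs at 37 C; luminescence was read.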

[11] = biological target: Muscarinic acetylcholine receptor M1 (Rattus norvegicus) (UniProt P08482); test: qHTS Assay for Antagonists of Acetylcholine Muscarinic M1 Receptor: Measurement of IP-One Response (AID 944); also: nearly all actives have a fitted effect of over 75% in size
Outline: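 CHO cells expressing rat M1 receptor, recovered overnight, were pre-incubated 10 min with compound, then stimulated 30 min with carbachol at EC80 (200 nM) in LiCl-containing buffer, pH 7.4. IP1 accumulation was read by HTRF (620/665 nm).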

[12] = biological target: Pyruvate kinase (Leishmania mexicana) (UniProt Q27686); test: qHTS Validation Assay for Inhibitors of Leishmania Mexicana Pyruvate Kinase (AID 945);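 also: 0% = DMSO only neutral control wells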
Outline: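 Eight-point qHTS titrations in triplicate, data normalized to DMSO neutral control. Reaction: 0.2 nM LmPYK E451W mutant, 0.5 mM PEP, 0.1 mM ADP, 7 mM MgCl2, pH 7.2, one hour at room temperature; luminescent ATP detection.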

[13] = biological target: Pyruvate kinase PKM (Homo sapiens) (UniProt P14618); test: qHTS Assay for Activators of Human Muscle Pyruvate Kinase (AID 954; active = well fitted curve in the direction sought with a large enough effect, not every such curve was filed as active;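 also: 0% = uninhibited enzyme and -100% = no enzyme or full thiadiazolimine inhibition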)
Outline: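 Reaction: 0.1 nM purified PKM2 with 0.5 mM phosphoenolpyruvate and 0.1 mM ADP, room temperature, 1 h. Readout: luciferase-based ATP luminescence after stop reagent. Activators judged against a 0.3 nM enzyme column.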

[14] = biological target: Alpha-galactosidase A (Homo sapiens) (UniProt P06280); test: Counterscreen for Glucocerebrosidase Inhibitors: qHTS Assay for Human alpha-Galactosidase at pH 4.5 (AID 992); also: 0% is about no effect
Outline: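 Concentration-response curves (0.7 nM to 77 uM final) were modeled with the Hill equation to give AC50. Reactions: 2 nM enzyme, 80 uM fluorogenic alpha-galactoside, pH 4.5 citric acid buffer, 20 min, room temperature.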

[15] = biological target: alpha-glucosidase (Oryza sativa, rice) (UniProt Q653V4); test: Counterscreen for Glucocerebrosidase Inhibitors: qHTS Assay for Rice alpha-Glucosidase at pH 5.0 (AID 997);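 also: 0% = full activity with enzyme and -100% = basal without enzyme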
Outline: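 Rice alpha-glucosidase (4 nM final) with 400 uM 4-methylumbelliferyl-alpha-D-glucopyranoside in citrate buffer pH 5.0, 20 min at room temperature, stopped at pH 10; fluorescence 365/440 nm, compounds 0.7 nM–77 uM, AC50 from Hill fits.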

[16] = Validation of Assay for Modulators of Lamin A Splicing (AID 1459; active = well fitted curve in the direction sought with a large enough effect in the signal ratio; the % refers to the signal ratio;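 also: cells exposed to compound for two days before reading; 0% is about no effect; ratio rise marks activators and ratio drop marks inhibitors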)
Outline: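 S3 HeLa cells stably expressing a lamin A-EGFP splicing minigene and DsRed2 were seeded at 600 cells/well in Opti-MEM with 2% FBS, pin-dosed, and incubated 48 hrs at 37 °C, 5% CO2. Laser-scanning cytometry (488 nm) gave GFP/RFP total intensity ratio.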

[17] = biological target: DNA repair nuclease/redox regulator APEX1 (Homo sapiens) (UniProt P27695); test: qHTS Validation Assay for Inhibitors of the Human Apurinic/apyrimidinic Endonuclease 1 (APE1) (AID 1705)
Outline: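 Human APE1 was preincubated with compound for 15 min at room temperature, then 50 nM (final) THF-abasic double-stranded DNA substrate bearing 5'-TAMRA and 3'-BHQ-2 was added. Incision-driven fluorescence rise (ex 525/em 598 nm) was read kinetically.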

[18] = Counterscreen for APE1 Inhibitors: Fluorescent Dye Displacement Validation Assay (AID 1707);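 also: plate controls were ThO with dsDNA and no compound for no effect and ThO without dsDNA for full effect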
Outline: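 Assay buffer: Tris-HCl pH7.5 with 50mM NaCl, 2 mM MgCl2, 0.01% Tween-20. Dye 250 nM, duplex 50 nM final. Readout: decrease in ThO endpoint fluorescence, 480 nm excitation, 540 nm emission.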

[19] = qHTS for differential inhibitors of proliferation of Plasmodium falciparum line 7G8 (AID 1815);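 also: potency is read from the fitted curve at half-maximal effect; parasite growth measured after three days of incubation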
[20] = qHTS for differential inhibitors of proliferation of Plasmodium falciparum line D10 (AID 1877);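 also: parasites grown with compound for 72 h before DNA staining; plate controls were vehicle wells for no effect and reference inhibitor wells for full effect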
[21] = qHTS for differential inhibitors of proliferation of Plasmodium falciparum line Dd2 (AID 1882); settings: Potency: Plasmodium falciparum Dd2 proliferation inhibition;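 also: compound exposure of 72 h on infected erythrocytes; plate controls were DMSO vehicle for no effect and 0.29 µM artemisinin for full effect; nearly all actives have a fitted effect of over 65% in size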
Outline: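 SYBR Green I DNA fluorescence read-out, ex 485/em 535 nm. Signals were normalized to 0.29 uM artemisinin and DMSO wells, then corrected using vehicle-only plates flanking each stack. Parasite growth ran 72 h in erythrocytes before lysis.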

[22] = qHTS for differential inhibitors of proliferation of Plasmodium falciparum line W2 (AID 1883); settings: Potency: Plasmodium falciparum W2 proliferation inhibition;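 also: potency is read from the fitted curve at half-maximal effect; parasites grown with compound for 72 h before lysis and staining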
[23] = qHTS Assay for Modulators of Human Peripheral Myelin Protein 22 (PMP22) Expression/Activity (AID 1967; active = well fitted curve in the direction sought with a large enough effect in the signal ratio; the % refers to the signal ratio;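 also: 0% = untreated cells and 100% end not stated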)
Outline: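 MSC80 mouse Schwann cells stably carrying Pmp22 promoter–green click beetle luciferase plus EF-alpha–red luciferase control were dosed for 24h at 37 °C. Dual-colour luminescence was filter-overlap corrected; %Activity came from green/red ratio versus untreated cells.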

[24] = biological target: RecQ-like DNA helicase BLM (Homo sapiens) (UniProt P54132); test: qHTS Validation Assay for Inhibitors of Bloom's syndrome helicase (BLM) (AID 2364); also: potency is read from the fitted curve at half-maximal effect
Outline: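 Forked 20-bp duplex substrate (200 nM, TAMRA/BHQ-2) plus 2 mM ATP added after 15 min compound preincubation with 50 nM enzyme, pH 8.0, poly(dI-dC) 2.5 ug/ml. Strand separation followed by fluorescence (525/598 nm) over 2 h, normalized to enzyme-free and DMSO controls.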

[25] = Validation screen for small molecules that induce DNA re-replication in MCF 10A normal breast cells (AID 463097); also: potency is read from the fitted curve at half-maximal effect; nearly all actives have a fitted effect of over 60% in size
Outline: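 Readout: Hoechst nuclear fluorescence intensity, 405 ex / 500-530 em, by scanning plate imager; re-replication scored as increase in nuclei with elevated DNA content. Cells exposed to compound 48 hr, 37 C, 5% CO2 beforehand.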

[26] = biological target: M-phase phosphoprotein 8 (Homo sapiens) (UniProt Q99549); test: qHTS Validation Assay for Inhibitors for MPP8 Chromodomain Interactions with Methylated Histone Tails (AID 488949); also: potency is read from the fitted curve at half-maximal effect; nearly all actives have a fitted effect of over 55% in size
Outline: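 MPP8 (50 nM) was preincubated with biotinylated H3(1-18)K9me3 peptide (50 nM) in PBS pH 7.4, 0.01% Tween-20 for 30 min at room temperature, then with compounds for 30 min; binding was detected by AlphaScreen.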

[27] = biological target: Transient receptor potential cation channel subfamily V member 1 (Homo sapiens) (UniProt Q8NER1); test: HTS Assay for Compounds that Act as Enhancers of the Vanilloid Receptor 1 (AID 488979); also: 0% is about no effect
Outline: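 Calcium influx kinetics via Fluo-8 (480/520 nm) in TRPV1-expressing cells, 2000/well cultured overnight at 35.5C. Compound-alone read 3 min (agonist phase), followed by EC20 capsaicin challenge for 2 min (enhancer phase).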

[28] = biological target: Thyrotropin receptor (Homo sapiens) (UniProt P16473); test: qHTS Assay for Antagonists of the Thyroid Stimulating Hormone Receptor (AID 488980); also: 0% is about no effect
Outline: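 HEK293 cells transfected with human TSHR, suspended in HEPES-buffered HBSS with 70 uM RO 20-1724, were treated with compounds plus TSH at EC80 (4 nM final). cAMP was measured by competitive HTRF (cryptate anti-cAMP antibody, cAMP-d2 acceptor).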

[29] = biological target: Thyrotropin-releasing hormone receptor (Homo sapiens) (UniProt P34981); test: qHTS for Small Molecule Agonists and Allosteric Enhancers of Human TRH Receptor: Validation Screen for Agonists (AID 493127;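 active = calcium activation more than 3 SD above the typical response in the agonist read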;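 also: intracellular calcium rise by fluo-8 fluorescence before TRH EC20 addition; 0% is about no effect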); settings: TRH receptor agonist cell assay; at 2 µM; hits give high values
Outline: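 TRHR-expressing cells were plated overnight in serum-containing medium, then loaded with fluo-8 calcium dye at room temperature for 30 min–1.5 h. After a 10 s baseline, compound was pin-transferred and calcium fluorescence (ex 480/em 530) read kinetically for agonist response.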

[30] = biological target: Galactokinase (Homo sapiens) (UniProt P51570); test: qHTS Validation Assay for Inhibitors of Human Galactokinase (GALK) (AID 493189); also: 0% is about no effect
Outline: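 GALK (5 nM) with 35 uM ATP and 100 uM galactose in HEPES pH8.0, MgCl2, NaCl, DTT, BSA; 1 h at room temperature. Residual ATP read by Kinase-Glo Plus luminescence after 10 min.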

[31] = Validation screen for small molecules that induce DNA re-replication in SW480 colon adenocarcinoma cells (AID 504364); also: 0% is about no effect
Outline: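 SW480 cells seeded at 250 per well were exposed to compound or DMSO for 48 hr at 37 C, 5% CO2, then stained with Hoechst for 40 min. DNA content per nucleus was imaged (405 nm ex, 500-530 nm em).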

[32] = biological target: Voltage-gated inwardly rectifying potassium channel KCNH2 (Homo sapiens) (UniProt Q12809); test: qHTS Assay for Small Molecule Inhibitors of the Human hERG Channel Activity (AID 588834);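 also: top concentration of the series differs between compounds; % is scaled to controls: 0 for no effect and ±100 for the full control effect; lower thallium flux fluorescence means stronger hERG block; nearly all actives have a fitted effect of over 50% in size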
Outline: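 U2OS cells transduced with hERG via BacMam (MOI ~100), plated 2000/well, loaded with FluxOR thallium dye, compound ~10 min, then stimulation buffer; fluorescence decrease read kinetically; AC50 from Hill fits.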

[33] = biological target: N-terminal Xaa-Pro-Lys N-methyltransferase 1 (Homo sapiens) (UniProt Q9BV86); test: Confirmatory qHTS for Inhibitors of N-terminal methyltransferase 1 (NTMT1): MTaseGlo Assay (AID 1645874); also: potency is read from the fitted curve at half-maximal effect; nearly all actives have a fitted effect of over 65% in size
Outline: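 Preincubation of NTMT1 (125 nM) plus SAM (100 uM) with test compounds lasted 15 min; methylation of 1 uM SPKRIA then proceeded 30 min in the dark at room temperature. Luciferase signal reported SAH produced.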

Chain of Glucocorticoid receptor (Homo sapiens) (P04150 whole entry, looked up, the tested form may be a part): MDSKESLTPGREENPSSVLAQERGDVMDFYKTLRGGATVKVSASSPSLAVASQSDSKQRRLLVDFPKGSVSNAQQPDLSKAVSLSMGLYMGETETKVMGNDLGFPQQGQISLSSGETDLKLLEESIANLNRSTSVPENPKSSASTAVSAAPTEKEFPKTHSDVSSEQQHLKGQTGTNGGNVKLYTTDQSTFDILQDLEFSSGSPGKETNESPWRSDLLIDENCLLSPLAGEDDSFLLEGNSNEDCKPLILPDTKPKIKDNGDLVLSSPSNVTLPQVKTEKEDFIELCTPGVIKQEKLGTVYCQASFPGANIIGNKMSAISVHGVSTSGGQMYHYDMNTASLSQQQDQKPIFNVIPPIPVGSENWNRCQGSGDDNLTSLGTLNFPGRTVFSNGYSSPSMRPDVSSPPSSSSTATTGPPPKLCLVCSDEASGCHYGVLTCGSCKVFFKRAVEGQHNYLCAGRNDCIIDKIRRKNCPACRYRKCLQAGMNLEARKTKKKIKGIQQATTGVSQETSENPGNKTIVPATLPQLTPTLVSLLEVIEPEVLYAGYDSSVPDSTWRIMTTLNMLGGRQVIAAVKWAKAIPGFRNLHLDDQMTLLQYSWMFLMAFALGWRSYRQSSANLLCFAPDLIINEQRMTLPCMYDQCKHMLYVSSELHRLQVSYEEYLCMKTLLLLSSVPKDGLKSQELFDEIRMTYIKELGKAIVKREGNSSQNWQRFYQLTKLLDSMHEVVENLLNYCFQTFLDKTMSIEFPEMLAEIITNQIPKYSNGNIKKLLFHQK
Chain of Transient receptor potential cation channel subfamily V member 1 (Homo sapiens) (Q8NER1 whole entry, looked up): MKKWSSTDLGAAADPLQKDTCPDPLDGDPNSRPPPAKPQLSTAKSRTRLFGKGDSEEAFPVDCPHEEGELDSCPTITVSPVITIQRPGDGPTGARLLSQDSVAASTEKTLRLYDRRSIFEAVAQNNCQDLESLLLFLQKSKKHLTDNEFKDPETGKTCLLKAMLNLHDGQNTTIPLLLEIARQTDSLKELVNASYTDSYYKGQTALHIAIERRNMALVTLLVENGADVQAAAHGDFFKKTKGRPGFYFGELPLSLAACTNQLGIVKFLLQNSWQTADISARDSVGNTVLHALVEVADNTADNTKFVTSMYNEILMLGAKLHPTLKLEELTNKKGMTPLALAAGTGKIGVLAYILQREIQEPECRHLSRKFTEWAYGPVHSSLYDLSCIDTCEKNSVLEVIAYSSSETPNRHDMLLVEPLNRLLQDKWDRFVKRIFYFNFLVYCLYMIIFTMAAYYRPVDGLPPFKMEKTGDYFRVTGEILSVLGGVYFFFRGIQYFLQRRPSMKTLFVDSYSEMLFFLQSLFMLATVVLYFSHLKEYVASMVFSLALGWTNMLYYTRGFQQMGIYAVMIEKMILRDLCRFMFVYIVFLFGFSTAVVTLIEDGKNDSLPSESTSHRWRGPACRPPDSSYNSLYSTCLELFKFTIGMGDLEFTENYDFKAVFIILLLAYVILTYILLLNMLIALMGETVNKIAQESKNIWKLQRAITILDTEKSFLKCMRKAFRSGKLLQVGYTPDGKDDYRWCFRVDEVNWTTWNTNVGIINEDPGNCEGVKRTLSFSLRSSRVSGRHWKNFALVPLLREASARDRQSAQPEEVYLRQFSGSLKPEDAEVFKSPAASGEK
Chain of Thyrotropin-releasing hormone receptor (Homo sapiens) (P34981 whole entry, looked up): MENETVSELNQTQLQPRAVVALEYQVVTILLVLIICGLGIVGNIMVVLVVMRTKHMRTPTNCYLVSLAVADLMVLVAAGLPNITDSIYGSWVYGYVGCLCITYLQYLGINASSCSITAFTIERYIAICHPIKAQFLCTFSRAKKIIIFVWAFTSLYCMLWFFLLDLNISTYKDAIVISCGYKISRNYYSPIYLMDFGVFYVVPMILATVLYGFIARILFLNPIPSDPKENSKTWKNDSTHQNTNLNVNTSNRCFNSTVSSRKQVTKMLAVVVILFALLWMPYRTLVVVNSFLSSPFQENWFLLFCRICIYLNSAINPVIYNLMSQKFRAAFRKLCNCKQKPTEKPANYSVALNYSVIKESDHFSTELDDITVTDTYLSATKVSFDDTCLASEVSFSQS
Chain of Galactokinase (Homo sapiens) (P51570 whole entry, looked up): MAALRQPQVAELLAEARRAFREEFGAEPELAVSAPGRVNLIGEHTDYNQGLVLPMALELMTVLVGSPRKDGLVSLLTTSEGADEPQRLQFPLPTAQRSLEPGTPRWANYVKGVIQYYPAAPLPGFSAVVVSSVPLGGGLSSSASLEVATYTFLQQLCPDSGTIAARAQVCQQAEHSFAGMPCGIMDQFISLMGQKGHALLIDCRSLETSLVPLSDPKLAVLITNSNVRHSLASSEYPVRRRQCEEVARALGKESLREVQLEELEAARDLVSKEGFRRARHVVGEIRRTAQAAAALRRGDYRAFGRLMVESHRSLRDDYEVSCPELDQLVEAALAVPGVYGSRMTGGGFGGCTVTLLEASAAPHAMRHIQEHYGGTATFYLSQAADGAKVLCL
Chain of 3',5'-cyclic-AMP phosphodiesterase 4B (Homo sapiens) (Q07343 whole entry, looked up): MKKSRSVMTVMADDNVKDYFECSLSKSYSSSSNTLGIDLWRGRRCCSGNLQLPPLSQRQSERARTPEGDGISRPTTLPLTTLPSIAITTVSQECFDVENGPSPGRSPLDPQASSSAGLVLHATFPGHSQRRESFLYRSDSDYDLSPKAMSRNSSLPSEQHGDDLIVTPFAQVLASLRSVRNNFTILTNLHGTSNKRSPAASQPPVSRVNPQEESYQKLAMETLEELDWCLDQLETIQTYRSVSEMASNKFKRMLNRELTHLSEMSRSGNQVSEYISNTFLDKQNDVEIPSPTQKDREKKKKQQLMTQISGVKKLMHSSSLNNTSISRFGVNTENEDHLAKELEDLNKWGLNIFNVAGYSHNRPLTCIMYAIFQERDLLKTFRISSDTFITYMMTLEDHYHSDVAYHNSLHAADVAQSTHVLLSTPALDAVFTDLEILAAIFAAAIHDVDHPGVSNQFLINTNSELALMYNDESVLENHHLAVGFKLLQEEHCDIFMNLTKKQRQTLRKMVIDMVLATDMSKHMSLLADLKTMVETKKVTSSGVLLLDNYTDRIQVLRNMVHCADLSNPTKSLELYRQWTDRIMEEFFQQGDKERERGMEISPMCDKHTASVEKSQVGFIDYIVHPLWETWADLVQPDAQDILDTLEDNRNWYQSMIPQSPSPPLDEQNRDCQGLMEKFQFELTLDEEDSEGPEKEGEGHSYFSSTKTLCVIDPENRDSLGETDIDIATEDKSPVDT
Chain of Cytochrome P450 1A2 (Homo sapiens) (P05177 whole entry, looked up): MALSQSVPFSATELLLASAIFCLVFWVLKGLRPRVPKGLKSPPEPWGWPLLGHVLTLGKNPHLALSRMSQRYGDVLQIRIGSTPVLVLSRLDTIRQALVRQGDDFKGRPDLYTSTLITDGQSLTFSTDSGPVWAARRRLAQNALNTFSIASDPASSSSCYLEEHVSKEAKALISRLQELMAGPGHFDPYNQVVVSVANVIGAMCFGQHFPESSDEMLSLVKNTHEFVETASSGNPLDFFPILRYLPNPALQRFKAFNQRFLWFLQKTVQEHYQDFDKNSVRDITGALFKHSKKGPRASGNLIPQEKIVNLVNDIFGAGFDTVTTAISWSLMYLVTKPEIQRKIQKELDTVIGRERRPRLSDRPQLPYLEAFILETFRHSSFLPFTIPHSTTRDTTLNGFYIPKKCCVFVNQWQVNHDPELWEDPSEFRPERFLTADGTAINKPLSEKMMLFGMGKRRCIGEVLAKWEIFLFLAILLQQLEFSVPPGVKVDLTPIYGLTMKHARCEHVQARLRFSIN
Chain of Cytochrome P450 3A4 (Homo sapiens) (P08684 whole entry, looked up): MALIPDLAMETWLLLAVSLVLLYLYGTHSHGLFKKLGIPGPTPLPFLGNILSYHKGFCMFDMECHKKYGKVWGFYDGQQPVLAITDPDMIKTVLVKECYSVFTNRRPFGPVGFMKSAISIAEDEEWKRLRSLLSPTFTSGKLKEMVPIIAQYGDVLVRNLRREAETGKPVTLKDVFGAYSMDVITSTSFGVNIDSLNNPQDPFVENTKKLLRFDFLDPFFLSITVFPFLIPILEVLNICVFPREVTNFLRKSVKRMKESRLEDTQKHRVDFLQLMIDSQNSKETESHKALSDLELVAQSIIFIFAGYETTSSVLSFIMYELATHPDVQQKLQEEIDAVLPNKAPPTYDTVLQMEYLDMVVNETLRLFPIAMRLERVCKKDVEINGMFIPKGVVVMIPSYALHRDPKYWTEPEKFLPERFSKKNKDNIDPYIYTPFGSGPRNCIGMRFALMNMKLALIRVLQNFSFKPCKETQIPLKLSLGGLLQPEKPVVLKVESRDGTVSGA
Chain of M-phase phosphoprotein 8 (Homo sapiens) (Q99549 whole entry, looked up): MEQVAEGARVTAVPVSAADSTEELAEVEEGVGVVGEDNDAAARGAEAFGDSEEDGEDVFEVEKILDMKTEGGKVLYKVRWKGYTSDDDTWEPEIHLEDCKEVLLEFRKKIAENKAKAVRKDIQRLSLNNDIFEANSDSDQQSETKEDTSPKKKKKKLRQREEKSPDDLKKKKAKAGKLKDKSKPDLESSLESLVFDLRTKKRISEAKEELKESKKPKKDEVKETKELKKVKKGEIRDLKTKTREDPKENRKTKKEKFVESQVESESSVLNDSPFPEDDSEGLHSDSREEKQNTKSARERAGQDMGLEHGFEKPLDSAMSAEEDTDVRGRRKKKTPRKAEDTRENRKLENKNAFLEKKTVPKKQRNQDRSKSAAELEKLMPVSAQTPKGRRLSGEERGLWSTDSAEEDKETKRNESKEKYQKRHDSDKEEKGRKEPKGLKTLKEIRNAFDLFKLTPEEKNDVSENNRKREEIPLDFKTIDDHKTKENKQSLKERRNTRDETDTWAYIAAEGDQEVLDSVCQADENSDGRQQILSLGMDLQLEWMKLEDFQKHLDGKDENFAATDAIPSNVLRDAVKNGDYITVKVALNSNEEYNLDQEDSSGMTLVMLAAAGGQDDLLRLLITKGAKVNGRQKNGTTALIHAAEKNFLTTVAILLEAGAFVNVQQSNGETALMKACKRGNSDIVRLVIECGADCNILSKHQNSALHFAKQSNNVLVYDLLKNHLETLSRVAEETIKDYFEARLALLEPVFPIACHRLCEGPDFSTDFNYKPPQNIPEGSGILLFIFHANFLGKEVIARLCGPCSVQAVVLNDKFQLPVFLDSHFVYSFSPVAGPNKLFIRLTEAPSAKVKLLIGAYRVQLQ

CC(C)=CCC/C(C)=C/CC/C(C)=C/CSc1ccccc1C(=O)O
active: Potency [2] 12.6 µM | Potency [19] 11.2 µM | Potency [22] 11.2 µM | Potency [24] 31.6 µM | Potency [25] 11.2 µM | Potency [26] 56.2 µM | Potency [33] 39.8 µM
inactive: activity change, negative = inhibition [1] 14.1% | activity, negative = inhibition [3] 1.75% | Potency [4] > 46 µM | Potency [5] > 46 µM | Potency [6] | Potency [7] | outcome [8] | Potency [9] | Potency [10] | Potency [11] | Potency [12] | outcome [13] | outcome [14] | outcome [15] | outcome [16] | Potency [17] | Potency [18] | Potency [20] | Potency [21] | outcome [23] | outcome [27] | outcome [28] | activation [29] 1.12% | outcome [30] | outcome [31] | Potency [32]
